Source: PubChem
EBV LMP1 NFkB – reduces LMP1-driven NF-kappaB luciferase signal | inhibition, % at 12.5 µM | LMP1-induced NF-kappaB luciferase reporter cells, luminescence | 350,000 tested, 0.69% active; in the data active means inhibition above about 41%; inconclusive means no clear call, values can overlap the other calls;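 further: 0% = neutral control wells and 100% = reference inhibitor control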
HSF-1 act – increases HSF-1 driven luciferase reporter signal; NIH3T3-HGL HSF-1 luciferase reporter, MG132, 8 h; 100% = twice DMSO control signal; activation, % at 9 µM; 300,000 tested, 1.7% active; AID 504408;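 active means mean replicate activation of at least 50% with a set share of replicates each reaching 50%; inconclusive means only one of those two conditions met; inactive means mean below 50% and too few replicates reaching it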;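 further: 0% = median of the neutral control wells and 100% = twice that signal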
LGR2 antag – Drosophila LGR2 receptor signaling inhibition | 380,000 tested, 0.35% active | inhibition, % at 9.99 µM | HEK293 LGR2, CRE-luciferase, bursicon-stimulated, 4 h | AID 720647;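 active means drop in luminescence signal, shown as inhibition above about 50% in the replicate tests, limit read from the data, passing the limit was not always enough; inconclusive means probably only some replicates passing the limit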;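 further: agonist challenge used bursicon conditioned medium at about half maximal strength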
TROY NFkB inh – inhibitors of TROY-dependent NF-kB signaling; AID 1347056; inhibition, % at 10 µM; Q293 LMP1-TROYcd NF-kB luciferase reporter, 4 h; 360,000 tested, 0.98% active;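 active means compounds whose plate-normalised and pattern-corrected inhibition of the luciferase reporter signal at the single screening dose is 50% or more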
TWEAK-Fn14 inh – blocks TWEAK-Fn14 interaction in a reporter cell assay. TWEAK-stimulated Fn14 reporter cells, luciferase luminescence, 8 h. inhibition, % at 10 µM. 360,000 tested, 2% active. AID 1159606; in the data active means inhibition above about 50%
HSF1 inh – HSF1 inhibition. 300,000 tested, 0.77% active. NIH3T3-HGL HSE-luciferase, MG132-induced, luminescence 8 h; hits give low values. activity change, negative = inhibition, % at 7.5 µM (by protocol). AID 2098;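 active means more than half of replicate wells show activity change below -50%, luminescence cut by over half; inconclusive means some wells, but at most half, below -50%; inactive means no replicate well below -50%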;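 further: luciferase reports HSF-1 transcriptional activity via heat shock element; 0% = median of DMSO wells and -100% = zero luminescence signal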
* marks the source's active call; other numbers are inactive results. This is a sample that favours compounds with a hit; in the whole collection about 3.6% have one here.

How did O=C(C[C@@H]1CC[C@H](NC(=O)Nc2cccc(F)c2)[C@@H](CO)O1)NCC1CCCCC1 do in these assays?
LGR2 antag: 5.8

Results for CC(=O)O[C@]1(C(C)=O)CCC2C3C=C(C)C4=CC(=O)CC[C@]4(C)C3CC[C@@]21C (stereo partly specified) ?
EBV LMP1 NFkB: 4.0; HSF-1 act: -5.6; LGR2 antag: -3.2; TROY NFkB inh: 14.6; TWEAK-Fn14 inh: -18.4; HSF1 inh: 0.7

What do the screens show for `Fc1ccccc1CSc1nnc(-c2cccs2)o1`?
EBV LMP1 NFkB: -29.6; HSF-1 act: 67.5*; LGR2 antag: -42.7; TROY NFkB inh: -58.9; TWEAK-Fn14 inh: -20.6; HSF1 inh: 41.9

Results for CC(=O)/C(C#N)=C1\NC(=O)C(Cc2ccccc2)S1 (stereo unspecified) ?
EBV LMP1 NFkB: 7.7; HSF-1 act: 6.2; LGR2 antag: 9.2; TROY NFkB inh: 2.7; TWEAK-Fn14 inh: 63.8*; HSF1 inh: 2.2

How did O=C(CCN1CCCCC1)N[C@H]1CC[C@H](CCn2cc(-c3ccccc3)nn2)O[C@@H]1CO do in these assays?
LGR2 antag: 4.2

Results for CC(=O)Nc1ccc(-c2csc(NC(=O)C3CC(=O)N(c4ccc5c(c4)OCCO5)C3)n2)cc1 (stereo unspecified) ?
EBV LMP1 NFkB: 3.3; HSF-1 act: 11.2; LGR2 antag: 15.1; TROY NFkB inh: 39.4; TWEAK-Fn14 inh: 14.2; HSF1 inh: -1.9

How did CC(C)Cc1ccc(C(=O)NCCOc2ccccc2)o1 do in these assays?
EBV LMP1 NFkB: 11.0; HSF-1 act: 41.5; LGR2 antag: 23.0; TROY NFkB inh: 18.4; TWEAK-Fn14 inh: 50.8*; HSF1 inh: 45.7

How did CC(=O)c1c(O)c2ccccc2n(C2CCCCC2)c1=O do in these assays?
EBV LMP1 NFkB: 13.0; HSF-1 act: -15.6; TROY NFkB inh: 55.7*; TWEAK-Fn14 inh: 64.9*; HSF1 inh: -13.8

What do the screens show for `CCNC(=O)[C@@H]1[C@@H](CO)[C@@H]2Cn3c(ccc(-c4ccccc4)c3=O)[C@H]1N2Cc1cccnc1`?
LGR2 antag: -1.8

What do the screens show for `CCc1cccc(OCC(=O)Nc2ccc(S(=O)(=O)Nc3onc(C)c3C)cc2)c1`?
EBV LMP1 NFkB: 2.5; HSF-1 act: -82.4; LGR2 antag: 9.0; TROY NFkB inh: -0.5; TWEAK-Fn14 inh: 8.1; HSF1 inh: -78.7*

What do the screens show for `COc1ccccc1S(=O)(=O)N[C@@H]1C=C[C@H](CC(=O)NCc2cc(F)cc(F)c2)O[C@H]1CO`?
LGR2 antag: 1.9

What do the screens show for `COCCCNS(=O)(=O)c1ccc2[nH]c3c(c2c1)CCCCC3`?
EBV LMP1 NFkB: 9.7; HSF-1 act: -4.4; LGR2 antag: -18.1; TROY NFkB inh: 7.8; TWEAK-Fn14 inh: 84.0*; HSF1 inh: 2.9

Results for Cc1ccc(C2=NN(S(C)(=O)=O)C(c3cccs3)C2)cc1 (stereo unspecified) ?
EBV LMP1 NFkB: -51.1; HSF-1 act: 41.6; TROY NFkB inh: -54.6; TWEAK-Fn14 inh: -26.3; HSF1 inh: 11.4

What do the screens show for `NC(=O)CC(NC(=O)c1ccc(Br)cc1)c1ccc(N2CCCCCC2)c([N+](=O)[O-])c1` (stereo unspecified)?
EBV LMP1 NFkB: 17.1; HSF-1 act: 74.0*; LGR2 antag: -19.1; TROY NFkB inh: 2.7; TWEAK-Fn14 inh: 37.6; HSF1 inh: 45.5

What do the screens show for `CCOC(=O)c1ccc(Oc2nc(NC)nc(Nc3ccccc3)n2)cc1`?
EBV LMP1 NFkB: 2.4; HSF-1 act: -67.7; TROY NFkB inh: -11.9; TWEAK-Fn14 inh: 2.4; HSF1 inh: -56.5*

How did CN1CCN(Cn2cc(/C=C/C(=O)c3ccccc3)c3ccccc32)CC1 do in these assays?
EBV LMP1 NFkB: -42.0; HSF-1 act: 87.0*; TROY NFkB inh: -41.2; TWEAK-Fn14 inh: 4.3; HSF1 inh: 45.5

What do the screens show for `Cc1ccc(-c2nc(NC(=O)c3nn(C)cc3[N+](=O)[O-])sc2C)cc1C`?
EBV LMP1 NFkB: -27.5; HSF-1 act: -83.6; LGR2 antag: 37.8; TROY NFkB inh: 19.3; TWEAK-Fn14 inh: 28.0; HSF1 inh: -83.9*

Results for COC(=O)c1cc(COc2ccc3c4c(c(=O)oc3c2)CCCC4)c(C)o1 ?
EBV LMP1 NFkB: 0.1; HSF-1 act: 1.2; TROY NFkB inh: -5.3; TWEAK-Fn14 inh: -33.7; HSF1 inh: -3.6

What do the screens show for `CNC[C@@H]1Oc2c(cccc2N(C)C)C(=O)N([C@H](C)CO)C[C@H]1C`?
LGR2 antag: -8.0

How did CC[n+]1cccc(-c2nc3ccccc3s2)c1 do in these assays?
EBV LMP1 NFkB: 23.1; HSF-1 act: 2.2; LGR2 antag: 14.6; TROY NFkB inh: 64.1*; TWEAK-Fn14 inh: 69.4*; HSF1 inh: -4.1

What do the screens show for `CC1=C(C(=O)Nc2ccccc2)C(c2ccncc2)C(C#N)=C(SCC(=O)NC(C)C)N1` (stereo unspecified)?
EBV LMP1 NFkB: 4.3; HSF-1 act: 14.1; TROY NFkB inh: 1.9; TWEAK-Fn14 inh: 4.4; HSF1 inh: -3.9

Results for Cc1ccccc1CN(C)CCS(=O)(=O)c1cc(Cl)ccc1Cl ?
EBV LMP1 NFkB: -12.8; HSF-1 act: 1.2; LGR2 antag: -7.8; TROY NFkB inh: 2.9; TWEAK-Fn14 inh: 65.2*; HSF1 inh: 1.7

How did COc1ccc(-c2cc(C(=O)N3CCCC3)no2)cc1 do in these assays?
EBV LMP1 NFkB: 50.2*; HSF-1 act: 24.2; LGR2 antag: 74.7*; TROY NFkB inh: 58.6*; TWEAK-Fn14 inh: 57.1*; HSF1 inh: -1.4

What do the screens show for `Cc1ccc(C)c(OCc2cc(C(=O)N3CCN(c4ccccc4)CC3)no2)c1`?
EBV LMP1 NFkB: -33.5; HSF-1 act: 55.6*; LGR2 antag: -85.0; TROY NFkB inh: -18.9; TWEAK-Fn14 inh: -23.4; HSF1 inh: 38.3

Results for CCOc1ccc(N=Cc2c(O)c3ccccc3oc2=O)cc1 ?
EBV LMP1 NFkB: 0.2; HSF-1 act: -41.6; LGR2 antag: -40.7; TROY NFkB inh: 28.7; TWEAK-Fn14 inh: 5.5; HSF1 inh: -34.8

How did N#Cc1c(N)nc(SCc2ccncc2)c(C#N)c1-c1cccs1 do in these assays?
EBV LMP1 NFkB: 21.1; HSF-1 act: -70.0; TROY NFkB inh: 41.7; TWEAK-Fn14 inh: 43.5; HSF1 inh: -67.6*

How did COc1ccc(NC(=O)Nc2cccc3c2O[C@@H](CN(C)Cc2ccncc2)[C@H](C)CN([C@@H](C)CO)C3=O)cc1 do in these assays?
LGR2 antag: -3.8

How did N#CC1c2ccccc2C=CN1C(=O)N(c1ccccc1)c1ccccc1 (stereo unspecified) do in these assays?
EBV LMP1 NFkB: 8.0; TROY NFkB inh: 38.5; TWEAK-Fn14 inh: 94.3*

What do the screens show for `CCS(=O)(=O)c1nnnn1-c1ccccc1S(C)(=O)=O`?
EBV LMP1 NFkB: 50.8*; HSF-1 act: 6.0; LGR2 antag: 22.8; TROY NFkB inh: 0.6; TWEAK-Fn14 inh: 27.0; HSF1 inh: -8.2

What do the screens show for `Cc1ccc(C)c(S(=O)(=O)Nc2ccc(O)c3ccccc23)c1`?
EBV LMP1 NFkB: 9.8; HSF-1 act: 13.7; LGR2 antag: 5.8; TROY NFkB inh: 41.5; TWEAK-Fn14 inh: 84.6*; HSF1 inh: 9.6
